We go through 21 molecules from PubChem BioAssay (EPA / NIEHS).

Active and inactive are the calls of the source. Rule for the calls: active = hit-call score of the fitted dose curve at least 0.9, where 1 is the maximum; inactive = score below 0.9.

Conditions in all cases: mRNA level, 48 h; actives raise or lower the signal
Read-out in assay [1]: ATP-citrate lyase (ACLY), ACLY (gene 47)
The assay is described as follows: LTEA_HepaRG_ACLY: Life Technologies and Expression Analysis (LTEA) Assay for ATP-citrate lyase (ACLY) using HepaRG (AID 2283466). The method, boiled down:
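HepaRG, 48 h exposure, 8-pt half-log dilutions (top 100 uM), 0.5% DMSO. Readout: ACLY mRNA, TaqMan qRT-PCR, housekeeping-normalized (ACTB/GAPDH/POLR2A). Bidirectional curve fit vs DMSO.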

Read-out in assay [2]: Peroxisomal acyl-coenzyme A oxidase 1 (ACOX1) gene, ACOX1 (gene 51)
The assay is described as follows: LTEA_HepaRG_ACOX1: Life Technologies and Expression Analysis (LTEA) Assay for Peroxisomal acyl-coenzyme A oxidase 1 (ACOX1) gene using HepaRG (AID 2283467). The method, boiled down:
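Measured by qRT-PCR against three housekeeping genes: ACOX1 transcript change in human HepaRG cells after 48 h dosing. Concentrations ran up to 100 uM in half-log steps. Curves were fitted bidirectionally relative to 0.5% DMSO.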

Read-out in assay [3]: Alkaline Phosphatase, Placental (ALPP) gene, ALPP (gene 250)
The assay is described as follows: LTEA_HepaRG_ALPP: Life Technologies and Expression Analysis (LTEA) Assay for Alkaline Phosphatase, Placental (ALPP) gene using HepaRG (AID 2283468). The method, boiled down: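 Using human liver HepaRG cells, chemicals are tested in duplicate over 48 h at half-log concentrations topping at 100 uM; phenobarbital 1 mM serves as induction control. ALPP mRNA change by qRT-PCR, bidirectional fit against vehicle.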

Read-out in assay [4]: Bcl-2 (BAD) gene, BAD (gene 572)
The assay is described as follows: LTEA_HepaRG_BAD: Life Technologies and Expression Analysis (LTEA) Assay for Bcl-2 (BAD) gene using HepaRG (AID 2283469). The essentials:
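BAD transcript change, measured by qRT-PCR against three housekeeping genes and fitted in both directions relative to 0.5% DMSO, after 48 h chemical treatment of human HepaRG liver cells at concentrations up to 100 uM.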

Read-out in assay [5]: Bcl-2 (BAX) gene, BAX (gene 581)
The assay is described as follows: LTEA_HepaRG_BAX: Life Technologies and Expression Analysis (LTEA) Assay for Bcl-2 (BAX) gene using HepaRG (AID 2283470). The method, boiled down:
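Differentiated human HepaRG cells, plated 48 h then switched to serum-free induction medium, were exposed 48 h to 8 half-log concentrations up to 100 uM in 0.5% DMSO; BAX mRNA measured by qRT-PCR, normalized to ACTB, GAPDH, POLR2A.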

Read-out in assay [6]: adenosine kinase (ADK) gene, ADK (gene 132)
The assay is described as follows: LTEA_HepaRG_ADK: Life Technologies and Expression Analysis (LTEA) Assay for adenosine kinase (ADK) gene using HepaRG (AID 2283471). The method, boiled down:
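Following 48 h exposure of HepaRG cells in 0.5% DMSO (top concentration 100 uM, duplicate wells), ADK mRNA induction or suppression was measured by qRT-PCR, normalised to ACTB/GAPDH/POLR2A, and fitted bidirectionally relative to vehicle.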

Read-out in assay [7]: Alpha-fetoprotein (AFP) gene, AFP (gene 174)
The assay is described as follows: LTEA_HepaRG_AFP: Life Technologies and Expression Analysis (LTEA) Assay for Alpha-fetoprotein (AFP) gene using HepaRG (AID 2283472). The method, boiled down:
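Human HepaRG cells plated 48 h, then switched to serum-free induction medium and exposed in duplicate for 48 h to 8-point half-log series from 100 uM in 0.5% DMSO. AFP mRNA by qRT-PCR, normalized to ACTB, GAPDH, POLR2A; bidirectional fit versus DMSO.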

Read-out in assay [8]: BCL2L11 (gene 10018)
The assay is described as follows: LTEA_HepaRG_BCL2L11: Life Technologies and Expression Analysis (LTEA) Assay for Bcl-2 (BCL2L11) gene using HepaRG (AID 2283473). The method, boiled down: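 Human hepatic HepaRG cultures are treated 48 h with test chemicals (maximum 100 uM, 0.5% DMSO vehicle). Expression of BCL2L11 is measured by qRT-PCR against ACTB, GAPDH and POLR2A, with activity in either direction scored relative to vehicle.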

Read-out in assay [9]: Apolipoprotein A-V (APOA5) gene, APOA5 (gene 116519)
The assay is described as follows: LTEA_HepaRG_APOA5: Life Technologies and Expression Analysis (LTEA) Assay for Apolipoprotein A-V (APOA5) gene using HepaRG (AID 2283474). The essentials:
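Concentration-response of APOA5 expression in HepaRG: eight half-log doses to 100 uM, 48 h, qRT-PCR normalized to ACTB/GAPDH/POLR2A, bidirectional fitting with 0.5% DMSO as baseline.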

Read-out in assay [10]: Apoptosis regulator Bcl-2 (Homo sapiens) (UniProt P10415)
The assay is described as follows: LTEA_HepaRG_BCL2: Life Technologies and Expression Analysis (LTEA) Assay for Bcl-2 gene using HepaRG (AID 2283475). The method, boiled down:
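Differentiated HepaRG cells in serum-free induction medium were exposed for 48 h to eight half-log concentrations up to 100 uM in 0.5% DMSO, in duplicate. BCL2 mRNA was quantified by TaqMan qRT-PCR normalised to ACTB, GAPDH and POLR2A, with bidirectional fitting versus DMSO.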

Chain of Apoptosis regulator Bcl-2 (Homo sapiens) (P10415 whole entry, looked up): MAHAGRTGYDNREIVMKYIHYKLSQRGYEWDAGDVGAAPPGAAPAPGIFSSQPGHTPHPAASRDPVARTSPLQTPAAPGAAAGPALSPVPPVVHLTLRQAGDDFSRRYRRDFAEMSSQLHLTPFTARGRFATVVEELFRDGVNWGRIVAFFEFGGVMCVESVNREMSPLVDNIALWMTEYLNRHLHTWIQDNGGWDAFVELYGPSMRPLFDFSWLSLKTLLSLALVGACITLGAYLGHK

For orientation: AC50 means the midpoint of the concentration-response curve, whichever way the signal moves. Regarding `CN1CCN(Cc2cc(-c3ccc4[nH]c(=O)oc4c3)co2)[C@@H](c2ccc(F)cc2)C1`, the molecule was called inactive in assay [1], in assay [2], in assay [4], in [5], in assay [6] and in assay [8]. Besides, the outcome in assay [9] and in assay [10] was inactive. Further, the AC50 in assay [3] is 50 µM (active); in assay [7] it was 90.1 µM (active).
As for `COc1ccc2c(c1)c(CC(=O)O)c(C)n2C(=O)c1ccc(Cl)cc1`, the result in assay [1], in assay [2], in assay [3], in assay [4], in assay [5] and in assay [6] was inactive. The molecule was classed as inactive in assay [7], in assay [8], in assay [9] and in [10].
Regarding `Oc1ccc2c(c1)OC[C@@H](N1CCC(O)(c3ccc(F)cc3)CC1)[C@H]2O`, the result in assay [1], in assay [2], in assay [3], in [4], in [5] and in assay [6] was inactive. Further, the outcome in assay [7], in assay [8], in [9] and in assay [10] was inactive.
Consider `COc1ccc(S(=O)(=O)N2C(=O)[C@@](c3ccccc3OC)(N3C[C@H](O)C[C@H]3C(=O)N(C)C)c3cc(Cl)ccc32)c(OC)c1`, for which the AC50 was 90.5 µM (active) in assay [1]; 17.6 µM (active) in [2]; 29.5 µM (active) in assay [3]; 19 µM (active) in [5]; 12.1 µM (active) in assay [6]; 29.4 µM (active) in [7]. Moreover, the half-maximal activity concentration (AC50) was 63.4 µM (active) in assay [8], 38.5 µM (active) in assay [9] and 50 µM (active) in [10]. Moreover, in [4], the call was inactive.
On to `Cc1ccc(C(C)C)c(O)c1`, for which the molecule was called inactive in [1], in assay [2], in assay [3], in [4], in [5] and in assay [6]. In addition, the molecule was classed as inactive in assay [7], in [8], in assay [9] and in assay [10].
`Cc1oc(-c2ccccc2)nc1CCOc1cccc2c1ccn2CCC(=O)O`: the AC50 in assay [1] is 38.7 µM (active); in assay [2], 0.106 µM (active); in [3], 63 µM (active); in assay [5], 50 µM (active); in assay [7] it was 80.8 µM (active); in assay [8] it was 14.1 µM (active). For the same molecule, the AC50 was 80.7 µM (active) in assay [9] and 86.3 µM (active) in assay [10]. The result in [4] and in assay [6] was inactive.
Turning to `CCCc1cc(=O)[nH]c(=S)[nH]1`, the molecule was called inactive in assay [1], in [2], in assay [3], in assay [4], in [5] and in [6]. The molecule was classed as inactive in [7], in assay [8], in [9] and in assay [10].
In the case of `CCc1c(C(=O)NN2CCCCC2)nn(-c2ccc(Cl)cc2Cl)c1-c1ccc(Br)cc1`, the concentration at half-maximal activity (AC50) is 12.5 µM (active) in assay [1]; 32.3 µM (active) in assay [2]; 12.3 µM (active) in [3]; 27.3 µM (active) in assay [5]; 25.1 µM (active) in assay [7]; 7.59 µM (active) in assay [8]. The AC50 in [9] is 42 µM (active); in assay [10], 20 µM (active). Besides, the molecule was classed as inactive in assay [4] and in assay [6].
`CC1=C(/C=C/C(C)=C/C=C/C(C)=C/CO)C(C)(C)CCC1`: the outcome in [1], in [2], in [3], in assay [4], in [5] and in assay [6] was inactive. The call in [7], in [8] and in assay [10] was inactive. For the same molecule, in [9], the AC50 was 52.2 µM (active).
Consider `Cc1cccc(C)c1O`, for which the outcome in [1], in [2], in assay [3], in assay [4], in assay [5] and in assay [6] was inactive. The molecule was called inactive in assay [7], in assay [8], in assay [9] and in assay [10].
Regarding `Cc1ccc2ncccc2c1`, the call in [1], in [2], in assay [3], in assay [4], in assay [5] and in [6] was inactive. Besides, the result in assay [7], in [8], in assay [9] and in assay [10] was inactive.
As for `CNCc1cc(F)ccc1Oc1ccc(Cl)c(Cl)c1`, the result in assay [1], in assay [4], in [5], in assay [6], in assay [7] and in [8] was inactive. The molecule was called inactive in assay [9]. For the same molecule, the AC50 in assay [2] is 74.2 µM (active); in assay [3] it was 81.8 µM (active); in [10], 88.3 µM (active).
`CCCCCCCC=O`: the call in assay [1], in [2], in assay [3], in assay [4], in assay [5] and in assay [6] was inactive. For the same molecule, the molecule was classed as inactive in assay [7], in assay [8], in [9] and in [10].
Turning to `Nc1ccc(S(=O)(=O)c2ccc(N)cc2)cc1`, the molecule was classed as inactive in assay [1], in assay [2], in assay [3], in [4], in assay [5] and in assay [6]. For the same molecule, the outcome in [7], in assay [8], in assay [9] and in [10] was inactive.
Turning to `FC(F)(F)C(F)(F)C(F)(F)C(F)(F)C(F)(F)C(F)(F)CCI`, the call in [1], in assay [2], in [3], in [4], in [5] and in assay [6] was inactive. The result in assay [7], in assay [8], in assay [9] and in assay [10] was inactive.
Take `CNC(=O)[C@H]1O[C@@H](n2cnc3c(NCc4cc(Cl)ccc4OCc4cc(C)no4)ncnc32)[C@H](O)[C@@H]1N`: the molecule was called inactive in assay [1], in [2], in [3], in [4], in assay [5] and in assay [6]. Further, the outcome in assay [7], in [8], in assay [9] and in assay [10] was inactive.
As to `NCC1(Cc2noc(=O)[nH]2)CCCCC1`, the call in [1], in [2], in assay [3], in assay [4], in assay [5] and in assay [6] was inactive. In addition, the molecule was classed as inactive in assay [7], in assay [8], in [9] and in assay [10].
Turning to `CCCCOC(=O)CCCCCCCCC(=O)OCCCC`, the molecule was called inactive in assay [1], in assay [2], in [3], in assay [4], in assay [5] and in [6]. Besides, the call in assay [7], in [8], in assay [9] and in assay [10] was inactive.
On to `CCCCCC(=O)O`, for which the molecule was classed as inactive in assay [1], in assay [2], in [3], in assay [4], in [5] and in [6]. Moreover, the molecule was called inactive in [7], in assay [8], in [9] and in assay [10].
For `CCCCC(CC)COC(=O)CC(C(=O)OCC(CC)CCCC)S(=O)(=O)O` (stereo not given), the concentration at half-maximal activity (AC50) was 90.7 µM (active) in [1], 79.9 µM (active) in [2], 80.7 µM (active) in [4] and 81.6 µM (active) in [6]. Moreover, the result in [3], in assay [5], in [7], in assay [8], in [9] and in assay [10] was inactive.
In the case of `CCCCCCCCCCCCCCCC`, the molecule was called inactive in assay [1], in assay [2], in assay [3], in assay [4], in assay [5] and in assay [6]. In addition, the call in [7], in [8], in [9] and in [10] was inactive.
